HCV inhibitor: inhibitors of hepatitis C virus infection; 340,000 compounds, 3.4% hits; Potency, µM (doses to about 41.8 µM), for the others: top-dose activity change, negative = inhibition, usual class: inhibitors; Huh7.5.1 HCVcc-Cre infection, luciferase reporter, 44 h; active means well fitted inhibition curve with a large enough effect; inconclusive means small, poorly fitted or top-dose-only effect, or another doubt; inactive means no such curve, though single readings can be large or run the other way; further: potency means the concentration at half of the fitted maximal effect
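HCVcc-Cre virus at an moi near 0.5 was added right after compound to cells cultured 4 h from seeding (1,000 cells/well). Luciferase activity was determined 44 h later, 15 min after substrate addition at RT.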
Lassa entry inh: blocks Lassa virus binding to or entry into cells; Lassa virus pseudotype entry inhibition, cell reporter; Potency, µM (top dose mostly 37.9 µM), inactives show at the top dose activity change, negative = inhibition, hits mostly inhibitors; 300,000 compounds, 1.2% hits; calls by dose curve; tested in HEK293 cells; further: potency means the concentration at half of the fitted maximal effect; nearly all actives have a fitted effect of over 50% in size
HCMV inh: inhibitors of human cytomegalovirus; 410,000 compounds, 4.5% hits; AID 1259415; HFF cells, HCMV-luciferase reporter, 72 h; stronger effect = lower value; activity change, negative = inhibition, % at 57.5 µM; in the data active means activity change below about -60%; inconclusive means no clear call, values can overlap the other calls; inactive means above about -39%
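Screen run at 2 compound doses on HFFs infected with reporter HCMV, MOI 1 PFU/cell. Luciferase activity from cell lysates at 72 h post infection gave inhibition relative to buffer-only and Salinomycin wells.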
FMDV antiviral: antivirals against foot and mouth disease virus. AID 1159524. 410,000 compounds, 1.2% hits. Potency, µM (top dose mostly 57.9 µM), without a hit: at the highest dose activity change, negative = inhibition, actives largely listed as inhibitors. FMDV antiviral cell-based qHTS; calls by dose curve; tested in HEK293T cells; further: read-out not given here; potency means the concentration at half of the fitted maximal effect; nearly all actives have a fitted effect of over 45% in size
MARV entry inh: Marburg virus entry inhibition; Marburg virus pseudotyped entry inhibition, cell reporter; 300,000 compounds, 1.8% hits; Potency, µM (top dose mostly 37.8 µM), for the others: at the top dose activity change, negative = inhibition, most hits filed as inhibitors; calls by dose curve; tested in HEK293 cells; further: potency means the concentration at half of the fitted maximal effect
* marks the source's active call; other numbers are inactive results; ? = inconclusive; . = no result given; + = active, no number; [ ] = dose if it differs, or a comment. An excerpt weighted towards active compounds, which were near 7.9% of everything screened. On the % scale 0 is the no-effect control and ±100 the full control effect.

SMILES | HCV inhibitor | Lassa entry inh | HCMV inh | FMDV antiviral | MARV entry inh
COc1ccc(CN2CCN(C(=O)c3ccc(CNS(=O)(=O)c4ccc(C)cc4)cc3)CC2)c(OC)c1OC | 0% | . | -39 | ? | .
CN(C)c1ccc(/C=N/NC(=S)NCc2ccccc2)cc1 | -28% | 0.28µM* | -19 | 21% | -1%
Cc1cc2nc(N3CCCN(Cc4cccn4-c4ncccn4)CC3)nc(C)c2cc1C | . | . | . | -15% | .
COC(=O)c1c(C)sc(-c2c(-c3ccc(F)cc3)[nH]c3[nH]c(=O)[nH]c(=O)c23)c1O | . | ? | -11 | -8% | ?
COc1ccccc1NC(=O)C(C)OC(=O)CSCC(=O)Nc1cc(C)on1 (configuration not stated) | 11% | . | -15 | -2% | .
CCCCn1c(=O)[nH]c(=O)c2c1nc(Cn1ncc(Cl)c(Cl)c1=O)n2CCC | 10µM* | ? | -100* | ? | ?
Cc1ccc(CNC(=O)C2CCN(S(=O)(=O)c3c(C)noc3/C=C/c3ccco3)CC2)cc1 | -18% | . | -7 | -23% | -4%
CCOC(=O)/C=C/[C@H](CCc1ccccc1)NC(=O)C(F)(F)F | . | . | -19 | . | .
C[C@H]1[C@H](C)CC[C@]2(C(=O)O)CC[C@]3(C)C(=CC[C@@H]4[C@@]5(C)C[C@@H](O)[C@H](O)C(C)(C)[C@@H]5CC[C@]43C)[C@H]12 | 0%[8.37 µM] | 1% | . | 0% | 7%
CCc1ccc(NC(=O)C2CCN(S(=O)(=O)c3ccc4[nH]c5c(c4c3)CCCCC5)CC2)cc1 | . | -17%[46.1 µM] | + | -12% | .
O=C(O)CCCCCn1c(O)c(C=C2N=c3ccccc3=N2)sc1=S | 11% | 0% | -80* | -6% | ?
CCCS(=O)(=O)c1nc(S(=O)(=O)c2ccc(C)cc2)c(NCCCOC(C)C)s1 | . | ? | 16 | 1% | 15%[46.1 µM]
C=C(C)Cn1c(N2CCN(c3ccc(OC)cc3)CC2)nc2c1c(=O)n(C)c(=O)n2C | ? | ? | ? | 28µM* | ?
COc1ccc(OC)c(Nc2ncnc3ccc(Br)cc23)c1 | ? | . | -63* | -26% | .
Cc1nn(CCC(N)=O)c2nc(-c3cccs3)cc(C(F)(F)F)c12 | 10µM* | ? | 39 | ? | ?
COc1ccc(OC)c(-c2cc(C(=O)Nc3c(C)nn(Cc4ccccc4Cl)c3C)no2)c1 | 16µM* | -10% | -34 | -9% | -3%
Cc1oc(-c2ccc(C(=O)NCCN(C)C)cc2)nc1CS(=O)(=O)c1ccccc1 | . | ? | -70* | -16% | .
COC(=O)c1cc(-c2ccccc2)sc1N | 2µM* | ? | 44 | 33% | ?
O=c1cc(-c2ccc(O)cc2)oc2c1ccc1ccccc12 | -26% | . | -13 | -19% | .
Cc1cc(C)c2nc(Nc3nc(CSc4nc5ccccc5[nH]4)cc(=O)[nH]3)nc(C)c2c1 | ? | 3%[46.1 µM] | -65* | ? | 6%[46.1 µM]
O=c1cccc2n1Cc1cc3ccccc3nc1-2 | 1%[8.37 µM] | ? | 103 | 75% | 1%
CCCSc1nsc(NC(=O)CC)n1 | -19% | ? | 11 | -1% | 13µM*
C=CCOc1ccccc1CNCCc1ccc(S(N)(=O)=O)cc1 | 7% | -5%[46.1 µM] | 10 | -18% | ?
CCCCN(CC)C(=O)CSc1nc2n[nH]c(C)c2c(=N)n1-c1cccc(C)c1 | 11µM* | -21%[46.1 µM] | ? | ? | .
CCOC(=O)N1CCC(N2Cc3cccc(C(=O)Nc4ccc(N(CC)CC)cc4C)c3C2=O)CC1 | -12% | 25%[46.1 µM] | 0 | -25% | 19%[46.1 µM]
SMILES | HCV inhibitor | Lassa entry inh | HCMV inh | FMDV antiviral | MARV entry inh
COCCCNC(=O)c1cccn2c(=O)c3cc4ccccc4cc3nc12 | -26% | ? | -81* | -1% | ?
CC1CCCN(c2ncnc3c2nnn3C)C1 (configuration not stated) | . | 10%[46.1 µM] | -11 | -14% | .
O=C(N/N=C\c1cn(-c2ccccc2)nc1-c1ccccc1)c1ccc(Br)o1 | 4µM* | ? | 75 | ? | ?
CC12CCC(C(=O)Nc3cccc(Cl)c3)(C(Br)C1=O)C2(C)C (configuration not stated) | 29% | ? | -31 | ? | ?
COc1ccc(-n2c(COc3ccc(Cl)cc3)nnc2SCc2ccc(C#N)cc2)cc1 | ? | ? | 2 | -18% | -18%
O=c1cc(COc2ccc(Cl)cc2Cl)nc2scc(-c3ccccc3)n12 | . | 5%[46.1 µM] | -20 | -13% | -6%[46.1 µM]
O=C(Nc1cccc(C(F)(F)F)c1)C1CCN(S(=O)(=O)c2cccs2)CC1 | . | 11%[46.1 µM] | ? | 0% | ?
CCN(C(=O)c1oc2ccc(S(=O)(=O)N3CCCCCC3)cc2c1C)c1ccccc1 | . | ? | -9 | 0% | .
O=C1/C(=C/c2cccs2)N=C(c2cccs2)N1Nc1ccccc1 | 14µM* | 1% | ? | -8% | ?
C=C(c1ccc2cc(OC)ccc2c1)[C@H](C#N)C1CCCC1 | . | . | -22 | . | .
CCc1ccc(-c2nc(SCC(=O)N(CCOC)c3c(N)n(Cc4ccccc4)c(=O)[nH]c3=O)n[nH]2)cc1 | -2% | ? | -79* | 17% | -3%
Cc1ccc(CNC(=O)c2ccc(CS(=O)(=O)c3ccccc3)o2)cc1 | -28% | . | -61* | ? | .
Clc1ccc(-n2nnnc2Sc2ncnc3sccc23)cc1 | ? | ? | -81* | 40µM* | ?
c1nc(N2CCNCC2)c2sc3nc(N4CCOCC4)c4c(c3c2n1)CCC4 | . | . | . | . | -1%
COCCCNC(=S)N1CCN(c2nc(-c3ccc(Cl)cc3)cs2)CC1 | . | . | -92* | ? | .
COc1ccccc1NC(=O)c1ccc(NC(=O)COC(=O)C(C)C)cc1 | 15% | 24% | -26 | -24% | 3%
CC(=O)Nc1ccc(S(=O)(=O)N(Cc2ccccc2)Cc2ccccc2)cc1 | . | ? | -61* | 11% | .
Cc1ccc(-c2nc(NCCN(C)C)c3ccccc3n2)cc1 | -25% | ? | 24 | 36% | ?
Cc1ccc(Cl)cc1N1CCN(C(=O)C2CCCN(Cc3nc(-c4cccc(Cl)c4)oc3C)C2)CC1 (configuration not stated) | . | -5%[46.1 µM] | -69* | ? | -18%[46.1 µM]
O=C(CSc1n[nH]c(-c2ccccn2)n1)Nc1ccc(F)cc1 | ? | 10µM* | ? | 12% | ?
FC(F)(F)c1nc(-c2ccncc2)ncc1-c1nnnn1-c1ccccc1 | -13% | -7% | 3 | -13% | -1%
CCN(CC)S(=O)(=O)c1ccc(C(=O)Nc2nnc(-c3ccco3)o2)cc1 | ? | . | -22 | 2% | .
CCn1c(-c2ccccc2F)nc2cc(NC(C)=O)cc(C(=O)N3CCCCC3c3nccn3C)c21 (configuration not stated) | . | . | . | -1% | .
Cc1ccc(-n2ncc3c(=O)[nH]c(SC(C)C)nc32)cc1 | ? | 6% | -96* | -20% | -10%

From PubChem BioAssay
